# Sampled rows, rich in hits. Any-hit rate of the full collection: about 2.6%.
# PME-1 inh – PME-1 inhibitors via competitive probe labeling, primary screen, biochemical, fluorescence polarization, FP-Rh probe, HTS; Protein phosphatase methylesterase 1 (Homo sapiens), Q9Y570; recombinant PME-1; inhibition, % at 5.9 µM; hit rate 0.53% among 320,000;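 active means inhibition above the campaign mean of all compounds plus 3 SD, cut at about 26% in these data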;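 further: competitive labeling of PME-1 active site by serine hydrolase directed probe; 0% = PME-1 with DMSO and 100% = wells lacking PME-1 enzyme; inhibitors block probe labeling so polarization falls and inhibition rises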
# Fam108B counter – mouse Fam108B serine hydrolase inhibitors, primary screen, counter-screen for RBBP9 inhibitor project, biochemical, fluorescence polarization; AID 1947, 2009; inhibition, % at 9.51 µM; hit rate 0.33% among 300,000; recombinant Fam108B, FP-Rh probe fluorescence polarization;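 active means inhibition above the screen mean inhibition plus 3 SD, computed separately per campaign, cut at about 18% in these data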;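 further: inhibitors lower polarization as less probe binds the enzyme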
# PRMT1 FP inh – PRMT1 methyltransferase inhibitors, primary screen, biochemical, fluorescence polarization. recombinant PRMT1, activity-based probe fluorescence polarization. hit rate 1.3% among 370,000. inhibition, % at 2.79 µM;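 active means inhibition above about 21% made by adding two undisclosed values, limit read from the data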
# Target sequence (Q99873 whole entry, looked up): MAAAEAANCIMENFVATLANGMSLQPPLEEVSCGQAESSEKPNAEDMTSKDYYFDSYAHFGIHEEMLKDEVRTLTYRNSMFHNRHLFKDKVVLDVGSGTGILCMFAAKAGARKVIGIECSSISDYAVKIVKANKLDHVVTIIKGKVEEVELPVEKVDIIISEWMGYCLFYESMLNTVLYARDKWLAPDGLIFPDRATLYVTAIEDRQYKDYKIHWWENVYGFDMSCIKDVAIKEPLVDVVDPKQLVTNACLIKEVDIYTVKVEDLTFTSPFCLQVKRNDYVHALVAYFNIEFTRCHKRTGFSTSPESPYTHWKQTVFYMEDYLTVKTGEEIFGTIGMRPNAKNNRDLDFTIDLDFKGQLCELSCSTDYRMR
# SIAE inh – human SIAE inhibitors, primary screen, biochemical, fluorescence polarization, FP-Rh probe, 1536-well HTS; inhibition, % at 9.66 µM; hit rate 0.69% among 370,000; Sialate O-acetylesterase (Homo sapiens), Q9HAT2; SIAE FP-Rh probe binding;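 active means inhibition above a cutoff: mean of compounds within the control limits plus 3 SD of those, cut at about 17% in these data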;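 further: 0% = plate median of compound wells and 100% = probe without SIAE protein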
# TCR CD3 inh – inhibitors of human TCR-CD3 interaction, primary screen, biochemical, fluorescence, TAMRA-labeled TCR probe | T-cell receptor (TCR) | hit rate 0.37% among 360,000 | inhibition, % at 9.4 µM | AID 651800, 2012;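 further: recombinant mutant TCR 2C K166C tagged with TAMRA read by polarization; 0% = receptor in buffer alone and 100% = receptor with positive control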
# PAD4 FP inh – human PAD4 inhibitors, primary screen, biochemical, fluorescence polarization, 1536-well format | recombinant PAD4, RCA probe fluorescence polarization | inhibition, % at 6.36 µM | hit rate 0.41% among 330,000 | AID 485272, 2010;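 active means percent inhibition above a cutoff equal to the mean of all tested compounds plus 3 SD, cut at about 15% in these data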;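 further: 0% = PAD4 with RCA probe and DMSO and 100% = probe without PAD4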
# BSA probe FL – compounds interfering with TAMRA-BSA probe, counter-screen for TCR-CD3 interaction inhibitor project, biochemical, fluorescence, TAMRA-labeled BSA. shares compounds with TCR CD3 inh. TAMRA-labeled BSA probe fluorescence counterscreen. inhibition, % at 9.4 µM. hit rate 10% among 1,200; in the data active means inhibition above about 23%;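 further: 0% = buffer low control and 100% = reference high control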
# TCR-CD3 inh conf – TCR-CD3 interaction inhibitors, retest, confirmation, biochemical, fluorescence, TAMRA-labeled TCR probe | shares compounds with TCR CD3 inh | inhibition, % at 9.4 µM | TAMRA-labeled TCR probe fluorescence binding assay | hit rate 48% among 1,200
# Numbers without * were called inactive; x = no result shown. Unless noted, no stated cut-off is given here; in the data, active means inhibition above about 19%; inactive means the rest.
SMILES,PME-1 inh,Fam108B counter,PRMT1 FP inh,SIAE inh,TCR CD3 inh,PAD4 FP inh,BSA probe FL,TCR-CD3 inh conf
O=C(Nc1nc(-c2cccc([N+](=O)[O-])c2)cs1)c1cccc([N+](=O)[O-])c1C(=O)O,3.6,0.5,4.3,-0.9,0.5,2.1,x,x
COC(=O)C1=C(Nc2ccccc2NC(=O)CCCC(=O)O)CSC1,-3.3,-2.2,-3.0,-5.8,-5.0,1.7,x,x
Cc1ccccc1C(=O)N(C)[C@H]1C[C@H]2c3[nH]c4c(-c5ccccc5)cccc4c3CCN2C[C@H]1[C@H](C)O,x,x,-1.9,-0.7,x,x,x,x
C=CCOC(=O)N[C@H](c1cccc(OC)c1)[C@H](C)/C=C/CC(=O)OC,x,x,-3.1,2.0,x,x,x,x
Cn1cnc2c(cnn2C)c1=O,x,x,-0.6,3.8,27.7*,x,1.2,3.2
CCOC(=O)c1c(C)n(-c2ccc(C)cc2)c2c(C(C(C)=O)C(=O)O)c(Br)c(O)c(O)c12 (stereo not given),-1.2,14.7,20.5,-1.8,0.6,-0.9,x,x
CCN(CC)c1ccc(NC(=O)c2cc3c(C)nn(-c4ccccc4)c3s2)cc1,x,x,1.6,-8.1,x,x,x,x
Cc1ccc(C)n1-c1cc([N+](=O)[O-])ccc1-n1ccnc1,-3.8,-3.7,-4.3,2.3,11.8,-3.4,x,x
CC(=O)Oc1ccc2occ(/C=N/c3cc(=O)[nH]c(=S)[nH]3)c(=O)c2c1,4.5,-0.2,4.7,-2.6,19.3*,6.2,-7.2,12.7
O=c1c2ccccc2nc(COc2ccccc2)n1/N=C/c1ccc(O)cc1O,11.4,13.6,5.2,4.2,21.4*,-5.6,-8.8,21.4*
CCN(CC)Cc1c(O)c(Cl)cc2c3c(c(=O)oc12)CCCC3,-2.5,1.9,0.6,-3.2,22.4*,-2.1,-4.5,-1.9
COc1ccc(OC)c(/C=C2\SC(=S)N(C(C(=O)O)c3ccccc3)C2=O)c1 (stereo not given),1.9,-0.3,16.6,-9.7,-3.6,-3.2,x,x
COCCCNC(=S)N/N=C/c1ccc(O)cc1O,0.3,-1.2,-2.4,13.4,20.4*,3.0,-16.2,-5.1
Cc1nc2ccccc2c(=O)n1/N=C/c1ccc(O)c(O)c1O,-8.3,9.0,15.6,12.5,40.8*,2.1,-10.5,24.9*
CCCCCCCCN1C(=O)[C@@H](CC(=O)NCC23CC4CC(CC(C4)C2)C3)C[C@@]2(C(=O)OC)C1=C[C@H](C(C)C)O[C@@H]2C1CC1,x,x,-0.5,1.6,x,x,x,x
COc1ccc(-c2c(C(=O)c3ccccc3)[nH]c(N)c2C(=O)c2c[nH]c3ccccc23)cc1OC,x,x,-1.1,4.3,x,x,x,x
O=C(Nc1ccc(Cl)c(Cl)c1)O/N=C/c1ccncc1,-91.0,-65.2,1.2,-120.9,41.8*,0.0,10.4,19.7*
CCN(CC)c1ccc(C(=C2C=CC(=[N+](CC)CC)C=C2)c2ccc(N(CC)CC)cc2)cc1,x,x,4.5,40.5*,39.3*,x,39.6*,39.9*
CCCCOCCCNC(=O)C[C@@H]1C(=O)N2CCCC3=C2[C@@]1(C(=O)OCC)CCC3,x,x,-2.7,-0.6,x,x,x,x
O=C(O)c1ccccc1N/N=C/C1=C(N2CCOCC2)C(=C\c2ccccc2)/CC1,0.0,9.4,13.2,8.3,19.6*,3.0,-10.5,-2.3
Cn1c(=O)c(C(=O)NNC(=O)c2cccc(Cl)c2)c(O)c2ccccc21,-1.9,-1.3,1.1,2.1,22.2*,-0.2,-3.5,14.8
CCC(C)(C)n1nnnc1C(c1ccc2ncccc2c1)N1CCN(c2nc3ccccc3s2)CC1 (stereo not given),-1.1,-3.3,-0.8,-5.2,-4.4,4.2,x,x
